In PubChem BioAssay (NCI):
Compounds without any hit were thinned out: in the full panel of roughly 83,000, 20% have a hit.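 96-well plates, one dose, 48 hours. Percent growth reported; active if below 10.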 Values without a mark were called inactive. Activity calls are given as the source filed them.

What follows are compounds tested on RPMI-8226 leukemia (assay: NCI-60 one-dose screen, 48 h (100 = growth as untreated, 0 = no growth, -100 = all killed)). Settings: 10 µM unless noted.
Procedure: Growth inhibition of the RPMI-8226 human tumor cell line is measured as a screen for anti-cancer activity. Cells are grown in 96 well plates and exposed to the test compound for 48 hours. Compounds are tested at a single concentration, which is 10^-5 M for most compounds. The reported endpoint is percent growth (GI% or GIPRCNT), where numbers from 0 - 100% represent growth inhibition, and numbers from -100% - 0 represent cell death. For example, a value of 40 represents 60% growth inhibition. A value of 0 means no net growth occurred over the course of the experiment. A value of -40 indicates 40% of cells at the beginning of the experiment died by the end of the experiment. A value of -100 means all cells are dead at the end of the experiment.
NCI-60 Human Tumor Cell Lines Screen was performed using the standard one-dose NCI protocol, which is described in more detail at https://dtp.cancer.gov/discovery_development/nci-60/default.htm.
Compounds with GIPRCNT values below 10 were considered active. Activity score was based on GIPRCNT using the following formula: […]
Score is 0 for GIPRCNT values of 100 or above, 50 for GIPRCNT values of 0, and 100 for GIPRCNT values of -100.

How did the growth turn out when `CC(C)OC(=S)[S-].[Au+].c1ccc([PH+](c2ccccc2)c2ccccc2)cc1` was run?
Its growth is 3.19% (active).

`O=CC(Br)C(Br)c1ccccc1` (stereo not given) was tested. Which growth did it give?
The growth was 89%.

`CC(N)Cc1ccc(O)cc1` (stereo not given) was tested. Which growth did it give?
Its growth is 98.3%.

How did the growth turn out when `CCC[CH2][Sn]1([CH2]CCC)[O]C(=O)c2cccc([N+](=O)[O-])c2C(=O)[O]1` was run?
Its growth is -40.5% (active).

With `CC(=O)Nc1ccc(Cc2ccc(NC(C)=O)cc2)cc1` as the compound, how does the growth read?
The growth was 98.2%.

With `CC(C)(NC(=O)c1nn(CCCCCF)c2ccccc12)c1ccccc1` as the compound, how does the growth read?
The growth was 78.6%.

For `CC1(C)N=C(N)N=C(N)N1c1ccc(CCCCc2ccc(Cl)cc2S(=O)(=O)F)c(Cl)c1`, which growth is on record?
Its growth is 17.8%.

With `CC(=O)[O][Hg][c]1ccccc1` as the compound, how does the growth read?
The growth was 10.1%.

With `O=C(O)c1[nH]c(=O)[nH]c(=O)c1F` as the compound, how does the growth read?
The growth was 73.7%.

How did the growth turn out when `CC[C@@H](C)/C=C(C)/C=C/C(=O)c1c(O)c(-c2ccc(O)cc2)cn(O)c1=O` was run?
Its growth is 22.5%.

Which growth does the source give for `Cn1cnnc1[S-].[Au+].c1ccc([PH+](c2ccccc2)c2ccccc2)cc1` here?
Its growth is -3.32% (active).

Which growth does the source give for `N#C[Se]CCCNS(=O)(=O)C1CC2C=CC1C2` (stereo not given) here?
Its growth is -29.5% (active).

With `CCC(CO)NC1CCCCC1` (stereo not given) as the compound, how does the growth read?
Its growth is 97.6%.

`O1[As]2O[As]3O[As]1O[As](O2)O3` was tested. Which growth did it give?
The growth was 15.1%.

How did the growth turn out when `COc1ccc(/C=C\c2cc(OC)c(OC)c(OC)c2)cc1N/C=C\C(=O)c1c[nH]c2ccccc12` was run?
The growth was 19.5%.

With `CC1(C)N=C(N)N=C(N)N1c1ccc(OCCCCNC(=O)Nc2cccc(S(=O)(=O)F)c2)c(Cl)c1` as the compound, how does the growth read?
Its growth is 38.1%.

For `c1ccc(CCN2CCCCC2Cc2ccccc2)cc1` (stereo not given), which growth is on record?
Its growth is 107%.

Which growth does the source give for `CN1CCN(C(=O)COc2ccc(/C=C3\CC4C5CC=C6CC(Cl)CCC6(C)C5CCC4(C)C3=O)cc2)CC1` (stereo not given) here?
Its growth is 53.5%.

For `OB([O][Hg][c]1ccccc1)[O][Hg][c]1ccccc1`, which growth is on record?
Its growth is -44.4% (active).

For `CCC1CN1P(=O)(OCCOC)N1CC1CC` (stereo not given), which growth is on record?
Its growth is 105%.

`CC[C@H](C)[C@H](NC(=O)Nc1ccccc1)C(=O)N(C)[C@H](C[C@@H](OC(C)=O)c1nc(C(=O)N[C@@H](Cc2ccccc2)C[C@H](C)C(=O)OC)cs1)C(C)C` was tested. Which growth did it give?
The growth was 8.45% (active).

With `COC(=O)C[Se]C(=O)c1ccccc1OC(C)=O` as the compound, how does the growth read?
Its growth is 96%.

For `CNC(=O)Oc1cccc(OC)c1`, which growth is on record?
Its growth is 109%.

With `CCN(CC)CCOc1c(C(C)C)cccc1C(C)C` as the compound, how does the growth read?
The growth was 103%.

How did the growth turn out when `C1CNC2CCCC2C1` (stereo not given) was run?
The growth was 101%.

`N#CC1=C(N)Oc2cc3c(cc2C1c1cccs1)OCO3` (stereo not given) was tested. Which growth did it give?
The growth was 24.9%.

`COC(=O)C1CC2c3ccccc3C1c1ccccc12` (stereo not given) was tested. Which growth did it give?
Its growth is 82.1%.

For `CC(C)C1c2ccc(O)cc2Oc2nc(N)c(C#N)c(N)c21` (stereo not given), which growth is on record?
Its growth is 89.4%.

`COc1cccc2c1C(=O)c1c(O)c3c(c(O)c1C2=O)CC(O)(/C(C)=N/NC(=O)CCC(=O)N/N=C(\C)C1(O)Cc2c(O)c4c(c(O)c2C(OC2CC(N)C(O)C(C)O2)C1)C(=O)c1c(OC)cccc1C4=O)CC3OC1CC(N)C(O)C(C)O1` (stereo not given) was tested. Which growth did it give?
The growth was -38% [5 µM] (active).

How did the growth turn out when `CC1(C)N=C(N)N=C(N)N1c1ccc(CCCCc2ccc(S(=O)(=O)F)cc2)c(Cl)c1` was run?
The growth was 9.22% (active).

`COc1ccc(CN2CCN(Cc3ccccc3)CC2)c(O)c1` was tested. Which growth did it give?
Its growth is 77.1%.

With `CNC(C)Cc1ccccc1` (stereo not given) (tested in a mixture with another compound) as the compound, how does the growth read?
Its growth is 90.4%.

Which growth does the source give for `Cc1ccc(C[As+](c2ccccc2)(c2ccccc2)c2ccccc2)cc1` here?
Its growth is -8.65% (active).

`COc1cc[c]([Hg][Cl])cc1` was tested. Which growth did it give?
Its growth is 41.5%.

How did the growth turn out when `COc1cc(CNCCc2ccc(Cl)cc2)cc(OC)c1O` was run?
The growth was 42.4%.

For `Oc1ccc2c3c1O[C@H]1c4[nH]c5ccccc5c4C[C@@]4(O)C(C2)N(CC2CC2)CC[C@]314`, which growth is on record?
The growth was 93.1%.

`CC1COC(=O)C1` (stereo not given) was tested. Which growth did it give?
Its growth is 110%.

Which growth does the source give for `CNC(=O)Oc1cc(C(C)C)ccc1Sc1ccc(C(C)C)cc1OC(=O)NC` here?
Its growth is 51.2%.

How did the growth turn out when `S=P(Nc1ccccc1)(Nc1ccccc1)c1ccccc1` was run?
Its growth is 82.5%.

How did the growth turn out when `O=[N+]([O-])c1ccc(/C=C/C=C/c2ccc(S(=O)(=O)F)cc2)c(Cl)c1` was run?
The growth was 93.4%.
